Consider 10 molecules from PubChem BioAssay (Tox21).

A number with no mark means an inactive call. Records with an inconclusive call do not appear. Activity calls are given as the source filed them. Unless noted, calls come from the whole dose curve; as a rule, active = well fitted curve in the direction sought with a large enough effect in the repeat runs; inconclusive = weak or mixed curves; inactive = no such curve, though single readings can be large; an effect the other way counts as inactive or inconclusive.

Assay [1] can be described thus: qHTS assay to identify small molecule antagonists of the estrogen related receptor (ERR) signaling pathway from Tox21 library - cell viability counter screen (AID 1224834). Note: nearly all actives have a fitted effect of over 30% in size. The method, boiled down: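 Cytotoxicity of test substances is gauged in the same ERR cells used for the antagonist screen, after 17.5 h of compound treatment at 37 C, by CellTiter-Fluor fluorescence measured after 30 min.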

Assay [2] deals with Luciferin 4-monooxygenase (Photinus pyralis) (UniProt P08659). Description: qHTS assay to identify small molecule inhibitors of firefly luciferase (AID 1224835). Note: nearly all actives have a fitted effect of over 25% in size. The method, boiled down:
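Biochemical qHTS: compounds run as interplate titrations against purified firefly enzyme, with D-luciferin and ATP each at its KM concentration. Light output recorded by CCD imaging.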
For orientation: Quantitative high-throughput screening tests each substance at several concentrations.

Assay [3] in a line: qHTS assay to identify small molecule antagonists of the constitutive androstane receptor (CAR) signaling pathway - cell viability counter screen (AID 1224837). Note: nearly all actives have a fitted effect of over 45% in size. In a few lines:
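Multiplexed cytotoxicity read-out for the CAR antagonist screen: double-stable HepG2-CYP2B6-hCAR cells co-treated with 50 nM CITCO (final) and compound over 15 concentrations, incubated 23 hr, then assessed by CellTiter-Fluor fluorescence.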

Assay [4] is described as follows: qHTS assay to identify small molecule antagonists of the estrogen related receptor signaling pathway with the pleiotropic PPARgamma coactivator (PGC) from Tox21 10K library - cell viability counter screen (AID 1224840; active = well fitted cell-killing curve with a large enough effect in the repeat runs, not every such curve was filed as active; note: nearly all actives have a fitted effect of over 40% in size). The method, boiled down:
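Step one, plate 2,000 PGC/ERR cells per well; step two, incubate 6 h at 37 C/5% CO2; step three, pin-transfer compounds; step four, incubate 17.5 h; step five, add CellTiter-Fluor and read fluorescence after 30 min.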

The target in assay [5] is Thyrotropin receptor (Homo sapiens) (UniProt P16473). Description: qHTS assay to identify small molecule agonists of the thyroid stimulating hormone receptor (TSHR) signaling pathway (AID 1224843; calls by dose curve; note: nearly all actives have a fitted effect of over 45% in size). In a few lines: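 Steps: seed 800 TSHR-HEK293 cells per well; add test compound and hold 30 min at ambient temperature; dispense cAMP-d2 then anti-cAMP cryptate; incubate 1 h at ambient; measure fluorescence intensity.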

Assay [6] is described as follows: qHTS assay to identify small molecule agonists of the hypoxia (HIF-1) signaling pathway - cell viability counter screen (AID 1224844; calls by dose curve; note: nearly all actives have a fitted effect of over 50% in size). In a few lines: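 Tox21 10K compounds were added to HRE-bla ME-180 cells (0.5% dialyzed FBS) and incubated 17 hrs at 37C; ATP-based CellTiter-Glo luminescence then reported cell viability in the same wells.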
Assay [7] is described as follows: qHTS assay to identify small molecule agonists of H2AX (AID 1224845; active = well fitted activation curve with a large enough effect in the signal ratio in the repeat runs, not every such curve was filed as active; the % refers to the signal ratio). In a few lines:
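Wild-type CHO-K1 cells, plated overnight, exposed 3hr at 37C to 15 concentrations (0.76% DMSO final). Lysed, then HTRF anti-pH2AX (S139) cryptate and anti-H2AX-d2 antibodies, 24 hr room temperature; 665/620 nm emission read.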

Assay [8] can be described thus: qHTS assay to identify small molecule agonists of the hypoxia (HIF-1) signaling pathway (AID 1224846; active = well fitted activation curve with a large enough effect in the signal ratio in the repeat runs, not every such curve was filed as active; the % refers to the signal ratio). The method, boiled down:
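Steps: seed ME-180 HRE-bla cells (2,000/well, 0.5% dialyzed FBS); incubate 5 hrs at 37C; pin-transfer compounds or DMSO; incubate 17 hrs; add LiveBLAzer B/G substrate CCF4-AM; measure reporter activation by FRET.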

A short description of assay [9]: qHTS assay to identify small molecule agonists of H2AX - cell viability counter screen (AID 1224847; calls by dose curve; note: top concentration of the series differs between compounds; nearly all actives have a fitted effect of over 30% in size). The method, boiled down:
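Compounds tested at 15 concentrations were incubated 3 hr at 37C with wild-type CHO-K1 cells; cellular ATP-based luminescence (CellTiter-Glo) indicated viability.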

Assay [10] in a line: qHTS RealTime-Glo MT Cell Viability Assay in HepG2 cells - 24 hour (AID 1224867). Note: nearly all actives have a fitted effect of over 50% in size. In a few lines:
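Viability was tracked continuously by NanoLuc luminescence from prosubstrate reduced by living HepG2 cells, at successive time points over 40 h of compound exposure. Cells with reagent were preincubated 5 h at 37 °C before compound addition.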

The nature of assay [11]: A CellTox Green Cytotoxicity Assay to monitor cytotoxicity in HEK293 cells - 0 hour (AID 1224869). Note: nearly all actives have a fitted effect of over 50% in size. In a few lines: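 Cytotoxicity was tracked continuously in HEK293 cells by a DNA-binding dye excluded from viable cells. Compounds were transferred in DMSO 5 h after seeding; fluorescence was recorded at intervals up to 40 h.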
Assay [12] in a line: qHTS assay to identify small molecule agonists of the constitutive androstane receptor (CAR) signaling pathway - cell viability counter screen (AID 1224836). Note: nearly all actives have a fitted effect of over 45% in size. In a few lines:
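23 h treatment, 37 C, 5% CO2. Cell line: HepG2 stably expressing hCAR with a CYP2B6-2.2kb construct. Co-treatment: PK11195, 0.75 uM final. Read-out: CellTiter-Fluor fluorescence intensity.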

Assay [13] deals with Nuclear receptor subfamily 1 group I member 3 (Homo sapiens) (UniProt Q14994). Description: qHTS assay to identify small molecule antagonists of the constitutive androstane receptor (CAR) signaling pathway (AID 1224838). Note: nearly all actives have a fitted effect of over 40% in size. In a few lines:
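Compounds were titrated across 15 concentrations onto HepG2 cells double-stably expressing hCAR and a CYP2B6-2.2kb reporter, together with 50 nM CITCO (final). After 24 h at 37 C, luciferase activity was measured by luminescence.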

For assay [14] the target is unchanged. Description: qHTS assay to identify small molecule agonists of the constitutive androstane receptor (CAR) signaling pathway (AID 1224839).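 For activation: HepG2 cells stably carrying human CAR and a CYP2B6 luciferase reporter.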 Note: nearly all actives have a fitted effect of over 15% in size. Note: potency is the fitted concentration of half-maximal effect. The method, boiled down: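 Compounds tested at 15 concentrations on HepG2 cells stably harbouring hCAR and CYP2B6-2.2kb reporter constructs, co-treated with PK11195 (0.75 uM final), 24 h at 37 C; luminescent reporter signal quantified.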

Assay [15] can be described thus: qHTS RealTime-Glo MT Cell Viability Assay in HEK293 cells - 32 hour (AID 1224868). Note: nearly all actives have a fitted effect of over 50% in size. Note: potency is the fitted concentration of half-maximal effect. The method, boiled down: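 Viability tracked continuously by luminescence as live cells reduce a prosubstrate for NanoLuc; HEK293 cells preincubated 5 h, compound-treated at 37 C, and read at 0, 8, 16, 24, 32 and 40 h.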
The nature of assay [16]: qHTS assay to identify small molecule antagonists of the estrogen related receptor signaling pathway with the pleiotropic PPARgamma coactivator (PGC) from Tox21 10K library (AID 1224841; call rule not given here). The method, boiled down:
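Antagonism in this quantitative HTS is taken from loss of luciferase signal in PGC/ERR cells. Cells (2,000/well) are treated with compounds in DMSO after a 6 h settling period and read by One-Glo luminescence after 18 h.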

The nature of assay [17]: qHTS assay to identify small molecule agonists of the estrogen related receptor signaling pathway with the pleiotropic PPARgamma coactivator (PGC) from Tox21 10K library (AID 1224842). Note: nearly all actives have a fitted effect of over 15% in size. The method, boiled down:
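PGC/ERR reporter cell line, 2,000 cells per well, incubated 6 h at 37 C before 23 nL compound in DMSO was added. After 18 h at 37 C, One-Glo luminescence read following 30 min at room temperature.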

Assay [18] is described as follows: qHTS assay to identify small molecule antagonists of the estrogen related receptor (ERR) signaling pathway from Tox21 library (AID 1224848). Note: nearly all actives have a fitted effect of over 50% in size. The method, boiled down:
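Luminescent reporter read-out (ONE-Glo) from NTP's ERR cell line after 18 h treatment at 37 C with DMSO-dissolved Tox21 compounds; cells pre-plated 6 h beforehand at 2,000 per well.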

A short description of assay [19]: qHTS assay to identify small molecule agonists of the estrogen related receptor (ERR) signaling pathway from Tox21 library (AID 1224849; calls by dose curve; note: nearly all actives have a fitted effect of over 15% in size). Conditions: ERR reporter cell line, ONE-Glo luciferase, 18 h; at 92.4 µM (top of the series) unless noted. In a few lines: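 Agonist signal is luciferase luminescence from an ERR reporter cell line treated 18 h at 37 C with DMSO-dissolved compounds, read 30 min after ONE-Glo addition at room temperature.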
% is set by controls: 0 for no effect and ±100 for the full control effect.

Luciferin 4-monooxygenase (Photinus pyralis), sequence (P08659 whole entry, looked up): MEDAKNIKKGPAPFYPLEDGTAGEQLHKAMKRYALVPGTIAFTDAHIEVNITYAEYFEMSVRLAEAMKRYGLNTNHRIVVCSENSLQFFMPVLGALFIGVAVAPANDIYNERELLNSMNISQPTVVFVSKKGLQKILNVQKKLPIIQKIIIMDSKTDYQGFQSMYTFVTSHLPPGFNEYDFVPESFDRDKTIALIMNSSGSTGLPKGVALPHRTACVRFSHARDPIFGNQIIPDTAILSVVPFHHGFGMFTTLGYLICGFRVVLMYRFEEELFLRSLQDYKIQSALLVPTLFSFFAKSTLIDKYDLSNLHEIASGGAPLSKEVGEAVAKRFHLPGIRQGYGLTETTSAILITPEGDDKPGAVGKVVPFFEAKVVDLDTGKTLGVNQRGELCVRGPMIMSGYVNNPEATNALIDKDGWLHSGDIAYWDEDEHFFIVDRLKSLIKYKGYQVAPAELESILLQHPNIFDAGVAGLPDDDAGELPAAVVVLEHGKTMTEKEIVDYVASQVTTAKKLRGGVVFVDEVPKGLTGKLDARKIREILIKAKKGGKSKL
Nuclear receptor subfamily 1 group I member 3 (Homo sapiens), sequence (Q14994 whole entry, looked up): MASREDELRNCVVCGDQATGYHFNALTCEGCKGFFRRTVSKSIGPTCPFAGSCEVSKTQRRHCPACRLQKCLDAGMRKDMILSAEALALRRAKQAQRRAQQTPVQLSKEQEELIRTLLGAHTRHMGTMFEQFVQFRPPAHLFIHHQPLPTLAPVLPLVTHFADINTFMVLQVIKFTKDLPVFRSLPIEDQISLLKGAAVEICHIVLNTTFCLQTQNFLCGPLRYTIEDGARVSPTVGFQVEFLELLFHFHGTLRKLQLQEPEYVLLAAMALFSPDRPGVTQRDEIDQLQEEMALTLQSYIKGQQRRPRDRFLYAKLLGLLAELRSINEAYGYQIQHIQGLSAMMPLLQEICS
Thyrotropin receptor (Homo sapiens), sequence (P16473 whole entry, looked up): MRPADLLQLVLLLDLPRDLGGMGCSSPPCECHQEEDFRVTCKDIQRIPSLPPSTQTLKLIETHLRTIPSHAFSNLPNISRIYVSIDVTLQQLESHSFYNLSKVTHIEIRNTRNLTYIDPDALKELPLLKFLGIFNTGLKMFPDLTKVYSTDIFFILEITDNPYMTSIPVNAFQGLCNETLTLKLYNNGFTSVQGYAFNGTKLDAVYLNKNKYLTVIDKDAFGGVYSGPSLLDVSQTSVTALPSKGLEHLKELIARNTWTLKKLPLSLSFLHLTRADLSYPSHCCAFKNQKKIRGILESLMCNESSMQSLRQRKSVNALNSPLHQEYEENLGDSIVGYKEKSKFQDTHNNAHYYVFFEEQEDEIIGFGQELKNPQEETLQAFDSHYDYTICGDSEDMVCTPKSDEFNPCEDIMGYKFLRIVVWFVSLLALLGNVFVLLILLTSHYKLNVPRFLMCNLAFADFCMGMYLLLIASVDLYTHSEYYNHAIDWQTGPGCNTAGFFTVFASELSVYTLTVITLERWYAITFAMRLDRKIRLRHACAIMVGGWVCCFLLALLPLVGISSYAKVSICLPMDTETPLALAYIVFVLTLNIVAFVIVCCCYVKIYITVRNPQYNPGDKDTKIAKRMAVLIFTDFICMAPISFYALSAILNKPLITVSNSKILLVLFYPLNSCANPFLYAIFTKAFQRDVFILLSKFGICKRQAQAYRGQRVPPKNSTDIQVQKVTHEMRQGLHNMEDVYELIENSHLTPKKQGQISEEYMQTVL

Regarding `O=P(O)(O)CN(CP(=O)(O)O)CP(=O)(O)O`, the Potency result in [1], in assay [2], in assay [3], in [4], in assay [5] and in assay [6] was “inactive” throughout. The Potency result in assay [9] and in assay [10] was “inactive” each time. The molecule was called inactive in assay [7] and in assay [8]. In addition, the cytotoxicity in assay [11] is 9.86% [at 15.8 µM].
Take `O=C1CC(=O)NC(=O)N1`: the Potency result in assay [1], in [12], in assay [3], in [13], in [14] and in assay [4] was “inactive” each time. Also, the Potency entry in assay [5], in assay [6], in assay [9], in assay [10] and in assay [15] was “inactive” in each case. Further, the molecule was classed as inactive in assay [7], in assay [8] and in [11].
Take `CCCOC(=O)Cc1ccc(OCC(=O)N(CC)CC)c(OC)c1`: the Potency entry in assay [1], in assay [12], in assay [3], in assay [4], in assay [5] and in assay [6] was “inactive” each time. The Potency result in [10] and in assay [15] was “inactive” each time. In addition, the molecule was classed as inactive in [7] and in assay [11].
As for `CCOC(=O)Nc1cccc(OC(=O)Nc2ccccc2)c1`, the Potency result in assay [1], in assay [12], in assay [3], in assay [13], in assay [4] and in [5] was “inactive” in each case. Moreover, the Potency entry in assay [6], in assay [9], in [10] and in assay [15] was “inactive” each time. In addition, in [14], the Potency was 30.6 µM (active). In addition, the molecule was classed as inactive in assay [7] and in [11].
As for `CN1C(=O)COc2c(C(=O)NC3CN4CCC3CC4)cc(Cl)cc21` (centres undefined), the Potency result in assay [1], in [12], in [3], in assay [13], in [14] and in assay [4] was “inactive” in each case. The Potency entry in assay [5], in assay [6], in [9], in assay [10] and in assay [15] was “inactive” throughout. Moreover, the molecule was classed as inactive in [7] and in [11].
With `CCCCOC(C)=O`, the Potency result in assay [1], in [12], in [3], in assay [4], in assay [5] and in assay [6] was “inactive” in each case. Moreover, the Potency entry in assay [9] and in assay [10] was “inactive” each time. Further, the result in assay [7], in assay [8] and in assay [11] was inactive.
For the molecule `CCc1ccc(C2CCNCC2)cc1`, the Potency result in assay [1], in assay [12], in [3], in [4], in assay [6] and in [9] was “inactive” throughout. Besides, the Potency result in assay [10] is “inactive”. The molecule was classed as inactive in assay [7], in [8] and in [11].
Take `CC(Cc1ccccc1)NCCn1cnc2c1c(=O)n(C)c(=O)n2C` (centres undefined): the Potency entry in assay [2], in [12], in [3], in assay [4], in assay [16] and in assay [17] was “inactive” in each case. Also, the Potency entry in assay [5], in assay [6], in [18] and in assay [10] was “inactive” throughout. Moreover, the outcome in [7], in assay [8] and in [11] was inactive. The activity change, positive = activation in assay [19] is -15.8%. In addition, in [15], the Potency was 21.6 µM (active).
On to `O=c1[nH]c2ccccc2o1`, for which the Potency result in assay [1], in [3], in assay [13], in assay [14], in assay [4] and in assay [17] was “inactive” in each case. The Potency entry in assay [5], in assay [6], in assay [9], in assay [18], in assay [10] and in assay [15] was “inactive” throughout. Also, the result in assay [7], in [8] and in assay [11] was inactive. Further, the activity change, positive = activation in [19] was -3.64%.
As for `CC(C)(N)Cc1ccc(Cl)cc1`, the Potency entry in [2], in assay [12], in assay [3], in [13], in assay [14] and in assay [4] was “inactive” each time. The Potency entry in assay [5], in [6] and in assay [10] was “inactive” each time. Also, the result in assay [8] and in assay [11] was inactive.
